In one assay the target is ZNF721 full-length (Homo sapiens, UniProt Q8TF20-2 1-923). Kind of assay: HT-SELEX; 20 mM HEPES pH 7, 140 mM KCl, 5 mM NaCl, 1 mM K2HPO4, 2 mM MgSO4, 100 uM EGTA, ZnSO4, 0.1% Tween20; room temperature, 1 h; high values mean tight binding. To be noted: protein: ivt; tags: eGFP (N-terminal); dsDNA, one strand shown. An outline of the steps: (§1)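 A tagged transcription factor, either full-length or its DNA-binding-domain fragment, was made in HEK293 lysate or cell-free extract, immobilised on beads and incubated with a randomized 40-base DNA library for 1 h at room temperature in HEPES/KCl low-stringency buffer containing Tween20. Washed beads were heat-eluted, and the bound DNA was PCR-amplified over successive cycles and Illumina-sequenced at ~3 million 60 bp reads per sample. The binding signal is the relative k-mer count in selected reads, where a higher value means tighter binding.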
ZNF721 full-length, sequence (Q8TF20 other isoform, or with tags, fused parts or gaps): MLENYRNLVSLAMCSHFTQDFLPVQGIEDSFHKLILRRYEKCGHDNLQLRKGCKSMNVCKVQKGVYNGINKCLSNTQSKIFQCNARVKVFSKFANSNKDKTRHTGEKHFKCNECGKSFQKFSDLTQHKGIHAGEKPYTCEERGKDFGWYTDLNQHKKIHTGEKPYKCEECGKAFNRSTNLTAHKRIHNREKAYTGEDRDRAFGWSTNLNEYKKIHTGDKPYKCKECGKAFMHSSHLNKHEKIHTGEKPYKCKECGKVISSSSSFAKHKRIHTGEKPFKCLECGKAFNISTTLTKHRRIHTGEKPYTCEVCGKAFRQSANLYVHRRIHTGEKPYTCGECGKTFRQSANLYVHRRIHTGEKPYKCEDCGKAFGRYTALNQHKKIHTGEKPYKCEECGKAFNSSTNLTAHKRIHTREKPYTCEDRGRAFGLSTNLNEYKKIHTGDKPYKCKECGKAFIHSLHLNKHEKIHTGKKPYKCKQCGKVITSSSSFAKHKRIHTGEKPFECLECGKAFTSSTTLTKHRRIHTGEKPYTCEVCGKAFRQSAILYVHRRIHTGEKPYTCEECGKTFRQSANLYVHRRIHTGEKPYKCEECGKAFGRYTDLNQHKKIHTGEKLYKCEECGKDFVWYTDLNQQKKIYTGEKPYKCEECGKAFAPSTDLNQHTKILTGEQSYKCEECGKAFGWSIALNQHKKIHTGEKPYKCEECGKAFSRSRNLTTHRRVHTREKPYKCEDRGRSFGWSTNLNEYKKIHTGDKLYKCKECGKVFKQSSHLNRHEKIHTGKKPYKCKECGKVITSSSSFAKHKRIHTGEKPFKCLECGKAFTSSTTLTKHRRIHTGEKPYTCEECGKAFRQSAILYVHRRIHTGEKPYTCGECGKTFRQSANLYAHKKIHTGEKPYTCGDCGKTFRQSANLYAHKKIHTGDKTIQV
ZNF721 DBD2, sequence (Q8TF20 383-911): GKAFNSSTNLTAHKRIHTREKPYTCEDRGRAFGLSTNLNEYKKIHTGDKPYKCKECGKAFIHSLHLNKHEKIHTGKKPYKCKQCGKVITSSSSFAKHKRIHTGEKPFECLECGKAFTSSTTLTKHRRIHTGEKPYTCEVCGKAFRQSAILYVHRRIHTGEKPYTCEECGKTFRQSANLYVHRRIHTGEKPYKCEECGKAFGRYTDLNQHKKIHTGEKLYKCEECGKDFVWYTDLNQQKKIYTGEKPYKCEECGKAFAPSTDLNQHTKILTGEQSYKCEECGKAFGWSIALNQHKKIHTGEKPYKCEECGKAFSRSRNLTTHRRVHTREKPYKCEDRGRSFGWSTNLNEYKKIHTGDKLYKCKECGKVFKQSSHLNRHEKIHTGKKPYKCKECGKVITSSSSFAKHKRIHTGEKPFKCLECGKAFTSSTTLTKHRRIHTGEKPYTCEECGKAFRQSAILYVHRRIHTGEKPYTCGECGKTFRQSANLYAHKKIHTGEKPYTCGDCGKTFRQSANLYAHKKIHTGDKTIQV
Turning to CAAAAACAGC, the binding signal worked out at 0.163 relative 10-mer count.
Still for that read-out and setting: under AAAACAGTGC stands 0.121 relative 10-mer count.
The same measure, in the same setting: with AAACAGCAGT the figure was 0.106 relative 10-mer count; with AACAGTGTAT, 0.129 relative 10-mer count.
Sequence AAAACAGAGT returned a binding signal of 0.236 relative 10-mer count.
Same read-out and setting: under CGAAAACAGC stands 0.167 relative 10-mer count.
Same read-out and setting: under AAACAGTGTT stands 0.338 relative 10-mer count; under AAACAGGGGT, 0.106 relative 10-mer count; under CAGGGTTGCC, 0.155 relative 10-mer count.
Same read-out and setting: under ACAAAGCAGT stands 0.146 relative 10-mer count.
AAAACAGGGG returned a binding signal of 0.112 relative 10-mer count.
The same measure, in the same setting: under AAGAAAACAG stands 0.177 relative 10-mer count.
On the same count and under the same terms, under AAAACAGTAC stands 0.126 relative 10-mer count; under CAAAACAGCG, 0.142 relative 10-mer count.
Still for that read-out and setting: with AAAGGAACAG the figure was 0.113 relative 10-mer count; with AAACAGCGTC, 0.206 relative 10-mer count.
Consider AACAGCATGC, for which the binding signal is 0.113 relative 10-mer count.
The same measure, in the same setting: with AAAACAGCGT the figure was 0.759 relative 10-mer count; with AACAAACAGC, 0.119 relative 10-mer count; with AAACAGCACA, 0.11 relative 10-mer count.
Turning to CAGTGTTACC, the binding signal is 0.128 relative 10-mer count.
Same read-out and setting: under AAACACTGCT stands 0.109 relative 10-mer count; under ACAGAGTACC, 0.123 relative 10-mer count; under CAGCATATCC, 0.162 relative 10-mer count.
On the same count and under the same terms, under AAAACAGCAT stands 0.921 relative 10-mer count; under AAAAAGCAGG, 0.195 relative 10-mer count; under AGACACTGCT, 0.109 relative 10-mer count.
Consider AAACTAGCAT, for which the binding signal is 0.118 relative 10-mer count.
With AAAACAGCAG, the binding signal came out at 0.243 relative 10-mer count.
On the same count and under the same terms, with ACAGCGTATC the figure was 0.232 relative 10-mer count; with AAAAGCAGTG, 0.383 relative 10-mer count; with ACAGTGTTTC, 0.14 relative 10-mer count.
Same read-out and setting: with AAAACAGCGG the figure was 0.134 relative 10-mer count.
Still for that read-out and setting: under GAAAAACAGC stands 0.265 relative 10-mer count; under AAACAGAGTA, 0.198 relative 10-mer count; under AAAACAGCCC, 0.152 relative 10-mer count.
With ACAGTGTCTC, the binding signal was 0.106 relative 10-mer count.
Still for that read-out and setting: with CGCTGTTTTA the figure was 0.126 relative 10-mer count; with AACAGCATCC, 0.117 relative 10-mer count.
Turning to CGCTGTTTTC, the binding signal was 0.221 relative 10-mer count.

In another assay the target is ZNF721 DBD2 (Homo sapiens, UniProt Q8TF20-2 395-923). Described as above. Particulars: protein: ivt; tags: eGFP (N-terminal); dsDNA, one strand shown. In a few lines:
as §1
CAAAAACAGC yielded a binding signal of 0.251 relative 10-mer count.
Still for that read-out and setting: under AAAACAGTGC stands 0.195 relative 10-mer count.
The same measure, in the same setting: with AAACAGCAGT the figure was 0.159 relative 10-mer count; with AACAGTGTAT, 0.199 relative 10-mer count; with AAAACAGAGT, 0.279 relative 10-mer count.
In the case of CGAAAACAGC, the binding signal amounted to 0.261 relative 10-mer count.
Same read-out and setting: under AAACAGTGTT stands 0.546 relative 10-mer count.
On the same count and under the same terms, under AAACAGGGGT stands 0.153 relative 10-mer count; under CAGGGTTGCC, 0.49 relative 10-mer count; under ACAAAGCAGT, 0.174 relative 10-mer count.
On the same count and under the same terms, with AAAACAGGGG the figure was 0.145 relative 10-mer count; with AAGAAAACAG, 0.222 relative 10-mer count; with AAAACAGTAC, 0.166 relative 10-mer count.
CAAAACAGCG showed a binding signal of 0.176 relative 10-mer count.
On the same count and under the same terms, under AAAGGAACAG stands 0.0545 relative 10-mer count; under AAACAGCGTC, 0.277 relative 10-mer count; under AACAGCATGC, 0.163 relative 10-mer count.
On the same count and under the same terms, under AAAACAGCGT stands 0.975 relative 10-mer count; under AACAAACAGC, 0.0709 relative 10-mer count.
On the same count and under the same terms, under AAACAGCACA stands 0.109 relative 10-mer count.
Take CAGTGTTACC: the binding signal came out at 0.259 relative 10-mer count.
The same measure, in the same setting: under AAACACTGCT stands 0.18 relative 10-mer count; under ACAGAGTACC, 0.152 relative 10-mer count.
On the same count and under the same terms, under CAGCATATCC stands 0.216 relative 10-mer count.
Same read-out and setting: with AAAACAGCAT the figure was 1 relative 10-mer count.
AAAAAGCAGG registered a binding signal of 0.172 relative 10-mer count.
The same measure, in the same setting: under AGACACTGCT stands 0.127 relative 10-mer count; under AAACTAGCAT, 0.175 relative 10-mer count; under AAAACAGCAG, 0.264 relative 10-mer count.
On the same count and under the same terms, under ACAGCGTATC stands 0.371 relative 10-mer count.
With AAAAGCAGTG, the binding signal was 0.397 relative 10-mer count.
Still for that read-out and setting: under ACAGTGTTTC stands 0.272 relative 10-mer count; under AAAACAGCGG, 0.189 relative 10-mer count; under GAAAAACAGC, 0.324 relative 10-mer count.
Same read-out and setting: under AAACAGAGTA stands 0.22 relative 10-mer count; under AAAACAGCCC, 0.156 relative 10-mer count; under ACAGTGTCTC, 0.236 relative 10-mer count.
Same read-out and setting: with CGCTGTTTTA the figure was 0.174 relative 10-mer count.
Consider AACAGCATCC, for which the binding signal came out at 0.1 relative 10-mer count.
Same read-out and setting: with CGCTGTTTTC the figure was 0.356 relative 10-mer count.

The values are drawn from paper PMC13541613, “GHT-SELEX demonstrates unexpectedly high intrinsic sequence specificity and complex DNA binding of many human transcription factors”.
